Screening data deposited in PubChem by National Center for Advancing Translational Sciences (NCATS).
The list is not random: actives were taken first. Their share in the collection is about 9.4%.
Rab9 prom act: Rab9 promoter activation; Potency, µM (doses to about 9.22 µM), most hits filed as activators; AID 485297; Huh7 Rab9 promoter-luciferase reporter, luminescence, 24 h; 320,000 tested, 2.8% active; note: nearly all actives have a fitted effect of over 60% in size
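Cell-based reporter: Huh7 stable for Rab9 promoter-driven luciferase, plated in reduced-serum medium with 10% FBS at 1500 cells/well, compound-treated 24 h at 37 °C, luminescence read after 10 min reagent.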
ELG1 genotoxic: genotoxicity induction in ELG1-luciferase HEK293T cells | HEK293T ELG1-luciferase reporter, luminescence, 16 h | Potency, µM (titrated, usually from 46 µM), actives largely listed as activators | 330,000 tested, 1.3% active | AID 504466; note: nearly all actives have a fitted effect of over 60% in size
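Genotoxicity was scored as increased ELG1-luciferase reporter signal, measured by ONE-Glo luminescence (30 min, room temperature). Compound or vehicle exposure of the HEK293T reporter cells lasted 16 hr at 37°C.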
FLuc counter: inhibits or activates purified firefly luciferase, miR-21 counter-screen. purified FLuc, Km substrates, luminescence inhibition. Potency, µM (top dose mostly 57.5 µM), most hits filed as inhibitors. 360,000 tested, 6.9% active. AID 588342; note: nearly all actives have a fitted effect of over 55% in size
Target sequence (P08659 whole entry, looked up): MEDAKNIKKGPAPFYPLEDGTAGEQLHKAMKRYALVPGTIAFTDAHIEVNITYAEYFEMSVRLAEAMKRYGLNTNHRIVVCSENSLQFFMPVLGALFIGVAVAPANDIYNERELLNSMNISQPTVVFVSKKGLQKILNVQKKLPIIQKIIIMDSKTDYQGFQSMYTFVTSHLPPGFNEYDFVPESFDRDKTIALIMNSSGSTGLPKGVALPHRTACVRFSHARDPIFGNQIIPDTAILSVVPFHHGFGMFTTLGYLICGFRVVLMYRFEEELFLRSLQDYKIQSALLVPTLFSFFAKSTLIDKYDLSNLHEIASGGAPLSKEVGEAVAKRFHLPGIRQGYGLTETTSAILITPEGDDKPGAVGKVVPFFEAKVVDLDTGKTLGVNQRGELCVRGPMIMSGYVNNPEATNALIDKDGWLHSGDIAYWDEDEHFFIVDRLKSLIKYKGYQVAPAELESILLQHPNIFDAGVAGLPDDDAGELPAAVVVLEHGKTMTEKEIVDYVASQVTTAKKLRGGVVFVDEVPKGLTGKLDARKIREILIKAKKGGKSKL
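Purified P. pyralis luciferase, 10 nM final, with Km-level 10 uM D-luciferin and 10 uM ATP in 50 mM Tris acetate pH 7.5, 10 mM Mg acetate, 0.01% Tween-20, 0.05% BSA; 6-point qHTS titration about 60 µM downward; luminescence read.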
NPC1 promoter act: activators of NPC1 promoter | Huh7 NPC1 promoter luciferase reporter, 24 h | Potency, µM (titrated, usually from 9.22 µM), hits mostly activators | 320,000 tested, 2.4% active | AID 485313; note: nearly all actives have a fitted effect of over 60% in size
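Luminescence from an NPC1 promoter-driven luciferase reporter in stably transfected Huh7 cells was measured after 24 h compound treatment at 37 °C, followed by 10 min ambient incubation with luciferase detection reagent.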
SMN2 splice up: increases expression of the SMN2 splice variant; HEK293 SMN2-luciferase splicing reporter, luminescence, 30-36 h; Potency, µM (highest dose often 46.1 µM), usual class: activators; 210,000 tested, 2.8% active; note: nearly all actives have a fitted effect of over 55% in size
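HEK293 cells carry an SMN2 […]–luciferase reporter in which exon 7 inclusion puts luciferase in frame. Cells were plated 10-12 h before compound addition, then incubated 30-36 h at 37C. ONE-Glo luminescence was read; sodium butyrate at 4.5 mM final served as control.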
ELG1 repair inh: inhibitors of ELG1-dependent DNA repair in HEK293T cells | HEK293T ELG1-luciferase reporter, luminescence, 16 h; DNA damage induced by 5-fluorouridine | Potency, µM (top dose mostly 46.1 µM), most hits filed as inhibitors | 330,000 tested, 2.3% active | AID 504467; note: nearly all actives have a fitted effect of over 55% in size
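5-Fluorouridine DNA damage + compound/DMSO, 2,000 cells/well, 16 h, 37 °C/5% CO2. ONE-Glo, 30 min RT, luminescence. Readout = decrease in reporter signal.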
Numbers stand for hits; . = inactive; ? = inconclusive; / = no result given; [ ] = dose if it differs, or a comment. Calls come from the whole dose curve; as a rule, active = well fitted curve in the direction sought with a large enough effect; inconclusive = small, poorly fitted or top-dose-only effect, or another doubt; inactive = no such curve, though single readings can be large; an effect the other way counts as inactive or inconclusive.

SMILES | Rab9 prom act | ELG1 genotoxic | FLuc counter | NPC1 promoter act | SMN2 splice up | ELG1 repair inh
Cn1cccc1-c1cc(C(=O)N/N=C/c2ccc(Cl)cc2)[nH]n1 | . | . | ? | . | / | .
COc1ccc(/C=C2\SC(=S)N(Cc3cccnc3)C2=O)cc1C | . | . | 5.4µM | . | . | ?
Cc1c(C(=O)Nc2cccc(Cl)c2)sc2nc3n(c(=O)c12)N=C(c1cccc(Br)c1)CS3 | / | / | . | / | / | /
OCC#CCSc1nnc(-c2ccc(Br)cc2)o1 | . | 21µM | ? | . | . | ?
CC(=O)Nc1nc2nc(-c3ccccc3)cc(-c3ccccc3)n2n1 | . | . | . | . | . | .
C=CCn1c(SCC(N)=O)nc2scc(-c3ccc(C)o3)c2c1=O | 2.5µM | ? | 4.8µM | ? | / | ?
Cn1c(CCc2nc3ccccc3[nH]2)nnc1SCC#N | . | . | . | . | / | 21µM
O=C(NC1CCCCCC1)C(=S)NCCc1ccccc1 | . | . | ? | . | . | ?
CCSc1nnc2n(-c3cccc(C)c3)c(=O)c3c4c(sc3n12)CCCC4 | / | / | . | / | . | /
N#Cc1ccc(OCc2nnc(SCC(=O)c3ccccc3)n2-c2ccccc2)cc1 | . | . | . | . | . | 15µM
N#CCSc1ncnc2ccccc12 | . | . | . | . | . | 23µM
CSc1cccc(NC(=O)c2ccc3c(c2)c(C)c(C)n3Cc2ccc(F)cc2)c1 | / | / | . | / | / | /
CCCOc1cccc(C2c3c(-c4ccccc4O)n[nH]c3C(=O)N2Cc2ccco2)c1 (centres undefined) | / | / | ? | / | . | /
Cn1cccc1/C=N/NC(=O)c1cccs1 | ? | ? | 15µM | ? | / | ?
Cc1ccc(OCCn2c(=O)n(C)c3ccccc32)cc1 | 2.8µM | ? | 11µM | 3.2µM | / | ?
CC(=O)c1c(C)[nH]c(C(=O)COC(=O)c2c(-c3ccccc3)noc2C)c1C | / | . | / | / | / | 21µM
Cc1cn2c(N)c(/C=C3\C=Nc4ccccc43)c(=O)nc2s1 | . | . | . | ? | / | ?
CC(=O)CCc1ccc(OCC(=O)Nc2cccc(S(=O)(=O)N(C)c3ccccc3)c2)cc1 | . | . | 11µM | . | / | ?
CN1C(=O)c2ccccc2Sc2ccc(NC(=O)N3CCN(c4ccccc4F)CC3)cc21 | / | / | . | / | / | /
CC(=O)N1c2ccc(S(=O)(=O)N3CCC(C(=O)NCc4ccccc4Cl)CC3)cc2CC1C (centres undefined) | . | .[9.26 µM] | . | . | / | 23µM
COc1cc(NC(=O)Cn2c(=O)n(Cc3ccccc3Cl)c(=O)c3cc(OC)c(OC)cc32)cc(OC)c1 | / | / | . | / | . | /
CCCCC(=O)NC1(C(F)(F)F)C(=O)Nc2c1c(=O)[nH]c(=O)n2-c1ccc(C)c(C)c1 (centres undefined) | / | / | . | / | . | /
COC(=O)c1nc(NC(=S)NC(=O)c2cccs2)sc1C | ? | ? | 11µM | ? | / | ?
O=C(N/N=C/c1ccc(N2CCOCC2)cc1)c1cccs1 | ? | ? | 8.49µM | 2.82µM | 11.2µM | ?
O=C(NN=C1CCC(=NNC(=O)c2ccccn2)CC1)c1ccccn1 | . | ? | ? | . | / | ?
SMILES | Rab9 prom act | ELG1 genotoxic | FLuc counter | NPC1 promoter act | SMN2 splice up | ELG1 repair inh
Cc1cc(C)cc(C(=O)Nc2nnc(SCC(=O)N3CCCc4ccccc43)s2)c1 | . | . | ? | . | . | .
COc1ccc(CN=C2NN=C(c3cccc(OC)c3)CS2)cc1 | ? | . | ? | . | 28µM | ?
C[C@@H]1CC2(OC(O)[C@]3(C)O[C@H]23)O[C@H]2C[C@@]3(C)[C@@H]4CC[C@H]5C(C)(C)C(O[C@@H]6OC[C@@H](O)[C@H](O)[C@H]6O)CC[C@@]56C[C@@]46CC[C@]3(C)[C@@H]12 (some centres undefined) | / | / | / | / | . | /
O=S1(=O)c2ccccc2N(Cc2cccc(F)c2)c2ccccc21 | / | / | . | / | / | /
CCCc1cc(=O)[nH]c(SCC(=O)Nc2ccc(C)cc2)n1 | . | . | . | . | . | .
COc1cc(N=c2ssnc2Cl)cc(OC)c1OC | . | . | 15.1µM | . | . | .
Cc1ccc2c(c1)NC(=O)CC(c1ccccc1)=N2 | ? | . | 12µM | . | ? | ?
CN(C)c1cc(N/N=C\c2ccccc2)nc(N(C)C)n1 | . | . | ? | . | / | .
Cc1csc(N/N=C/c2ccccn2)n1 | 0.447µM | 11.6µM | 2.13µM | . | 3.55µM | ?
